# HIF-2a block: HIF-2a reporter inhibitors, primary screen, luminescence, 786-0 RCC cells; 786-0 RCC cells HIF-2a reporter, luciferase luminescence, overnight; inhibition, % at 18.8 µM; 360,000 tested, 0.72% active; AID 624352, 2012;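 active means inhibition of the luminescence signal of 40% or more relative to plate controls, in a single-dose primary screen at 18.75 µM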
# Shn3 inh set2: reduction of Shn3 3'UTR firefly luciferase signal, primary screen, Schnurri-3 inhibitor project, cell-based, Clone20 osteoblasts, set 2. 360,000 tested, 0.52% active. inhibition, % at 12.5 µM. Clone20 osteoblast Shn3 3'UTR firefly luciferase, 24 h. AID 588674, 2011;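 active means mean inhibition of at least 75% with every replicate also reaching 75%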
# CF NFkB inh: inhibitors of PAF-induced NF-kB signaling, primary screen, cell-based, GFP fluorescence, uHTS; AID 588850, 2011; 360,000 tested, 0.86% active; inhibition, % at 5 µM; KKLEB NF-kB-GFP reporter, GFP fluorescence overnight;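 active means at least 50% inhibition at 5 µM, scaled per plate between neutral and stimulator controls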;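 further: PAF is a Pseudomonas aeruginosa culture filtrate used as stimulus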
# Peg3 promoter: Peg3 promoter-driven luciferase inhibitors, primary screen, cell-based, HeLa, luciferase luminescence | HeLa PEG-Prom luciferase reporter, overnight | inhibition, % at 20 µM | 360,000 tested, 1.7% active;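 active means inhibition of at least 50% at 20 µM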
# KKLEB cytotox: cytotoxicity in KKLEB CF airway cells, primary screen, cytotoxicity control for CF NF-kB inhibitor project, cell-based, uHTS, fluorescence assay plates; KKLEB CF airway cells viability, ATPlite luminescence, overnight; hits give low values; cells stimulated with P. aeruginosa culture filtrate; activity change (cytotoxicity), % at 5 µM; 360,000 tested, 0.36% active; AID 602141, 2011;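 active means corrected activity change at or below -50% at 5 µM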
# Hits are given with their value; . = inactive; / = not tested or not shown. A selection: hits, their analogues and other compounds. The true share with any hit is near 2.6%.
SMILES,HIF-2a block,Shn3 inh set2,CF NFkB inh,Peg3 promoter,KKLEB cytotox
CCCCNCC(O)(c1ccc(Cl)cc1)c1ccc(Cl)cc1,.,.,.,63,.
O=C1CC(=C(c2ccccc2)c2ccccc2)C(=O)N1CCCCN1CCN(c2cccc(Cl)c2)CC1,.,.,.,50,.
CC[C@@]1(C(=O)OC)N[C@H](CN(C)C(=O)c2ccc(C(C)(C)C)cc2)[C@@H]2C(=O)N(Cc3ccccc3)C(=O)[C@@H]21,.,.,.,.,.
Cc1nc(SCC(=O)NCc2ccco2)c2c(C)c(C)sc2n1,.,.,.,.,.
CCCC(O)(c1ccc(Cl)cc1)C(CN1CCOCC1)c1ccc(Cl)cc1 (stereo not drawn),.,.,.,57.7,.
NC(Cc1ccc(C(F)(F)F)cc1)c1csc(NC(=O)Nc2ccccc2Cc2ccccc2)n1 (stereo not drawn),.,.,92.1,118.3,-92.4
COC(=O)[C@@H]1C[C@]2(OC(=O)c3ccccc3)C=CC(=O)C[C@@H]2N1C(=O)OCc1ccccc1,91,.,50,72,.
CC(=O)C1=C(O)CC(c2ccccc2)CC1=NCCc1c(C)[nH]c2ccc(C)cc12 (stereo not drawn),.,.,.,.,.
Cc1nc2ccccc2c(=O)n1NC(=O)c1cccc(Cl)c1,.,.,.,.,.
Cc1nnnn1/C(=C\c1ccccc1)C(=O)OCC(=O)N(C)C1CCS(=O)(=O)C1 (stereo not drawn),.,.,.,.,.
O=C1N[C@H]2CC=C[C@H]2Nc2ccccc21,.,.,.,.,.
O=C(CCCN1C(=O)C(=Cc2ccc3c(c2)OCO3)SC1=S)Nc1ccc(C(=O)O)c(O)c1,51.5,.,.,.,.
Cc1cc(O)c(-c2cc(C(=O)Nc3ccc(S(=O)(=O)N4CCOCC4)cc3)[nH]n2)cc1C,.,.,.,59.6,.
CC(Sc1nc2ccccc2c(=O)n1C)C(=O)Nc1ccc2c(c1)OCCO2 (stereo not drawn),.,85.8,.,.,.
Cc1cccc(N(C(=O)c2csnn2)C(C(=O)NC2CCCCC2)c2ccccn2)c1C (stereo not drawn),.,.,.,.,.
CC1=C(C(=O)Nc2ccc(C)cc2C)C(c2cccc([N+](=O)[O-])c2)n2nc(C(=O)OC(C)C)nc2N1 (stereo not drawn),.,.,.,81,.
COCC(C)n1c(C)cc(C(=O)COC(=O)c2cnc(Cl)c(Cl)c2)c1C (stereo not drawn),.,.,.,.,.
COc1ccc(/C=N/NC(=O)c2ccc(NS(=O)(=O)c3cccs3)cc2)cc1,.,.,.,104,.
O=C(CCN1C(=O)/C(=C/c2ccccc2)SC1=S)Nc1ccccn1,.,.,.,.,.
COC(=O)C1CN(C(=O)C(C)Oc2cccc(C)c2C)c2ccccc2O1 (stereo not drawn),.,.,.,.,.
CCN1c2ccccc2N(C)C1(C)c1ccccc1 (stereo not drawn),.,89,.,.,.
CN(Cc1ccc(Cl)c(Cl)c1)C(=O)c1cccc(S(=O)(=O)N2CCN(Cc3ccccc3)CC2)c1,.,86.9,.,.,.
COc1ccc(NC(=O)CN2C(=O)NC(c3ccccc3)(c3ccccc3)C2=O)cc1,.,.,.,.,.
NC(=O)CC(NC(=O)Cc1ccc(Br)cc1)c1ccc(N2CCc3ccccc3C2)c([N+](=O)[O-])c1 (stereo not drawn),.,.,.,.,.
CCOc1cccc(/C=N/NC(=O)c2cc(-c3cccn3C)n[nH]2)c1O,.,88,.,.,.
SMILES,HIF-2a block,Shn3 inh set2,CF NFkB inh,Peg3 promoter,KKLEB cytotox
N#CCSc1nc2cc(C(=O)N3CCCC3)ccc2c(=O)n1Cc1ccccc1,.,.,.,.,.
CCOC(=O)Nc1ccc2c(c1)N(C(=O)N1CCN(C)CC1)c1ccccc1S2,.,.,.,.,.
Cc1ccc(S(=O)(=O)n2ccc3c(OCCOCCNCc4ccc(F)cc4)cccc32)cc1,.,.,.,95.6,.
C=CCOc1ccc(C[C@H](N)C(=O)NC[C@H]2O[C@@H](n3cnc4c(N)ncnc43)[C@H](O)[C@@H]2O)cc1,.,.,.,.,.
NNC(=O)c1ccc(N2CCc3ccccc32)c([N+](=O)[O-])c1,.,.,.,.,.
O=C(Nc1ccc(S(=O)(=O)N2CCOCC2)cc1)c1cc(-c2cc(Cl)ccc2O)n[nH]1,.,.,.,86.0,.
Nc1nc(Cl)cc(N2CCC(c3cc(-c4ccc(Cl)cc4)n[nH]3)CC2)n1,.,81,.,.,.
COc1ccc(-c2ccc3[nH]c4c(c3c2)CCN2C(=O)[C@@H]([C@H](C)O)[C@@H](N(C)C(=O)Nc3ccc(F)cc3)C[C@@H]42)cc1,.,.,.,95,.
CC1(C)C(C(=O)O)N2C(=O)C(NC(=O)Cc3ccccc3)C2S1=O (stereo not drawn),.,.,.,.,.
CCN(CC)CCCNC(=O)c1nn2c(C(F)(F)F)cc(-c3ccccc3)nc2c1Cl,.,.,.,.,.
CCOc1cccc(-c2cc(C(=O)N3N=C(C)CC3(O)C(F)F)c3ccccc3n2)c1 (stereo not drawn),.,.,.,.,.
COc1ccc(-c2noc(CCC(=O)NC3CCCCCC3)n2)cc1OC,.,.,.,.,.
COc1ccccc1/C=C/C1(C(=O)NC2CCCC2)CC(=O)N1c1ccc(F)cc1 (stereo not drawn),.,.,80,.,-77
COc1cccc(CNC(=O)C2=Cc3cccc(OC)c3OC2)c1,.,.,.,58,.
Cc1cc(C)cc(NC(=O)/C(C#N)=C/c2cn(CC(=O)NCc3ccco3)c3ccccc23)c1,.,.,69.8,74.5,-71.8
COc1ccc(CN(C(=O)CSc2nnc(-c3ccc(F)cc3)o2)c2ccc(F)cc2)cc1,.,88,.,.,.
OC(CNCCc1ccccc1)COc1ccc(OCC(O)CNCCc2ccccc2)cc1 (stereo not drawn),.,/,.,102.1,.
CCNc1ccc(Br)cc(C(=O)/C=C/c2c(Cl)cccc2Cl)c1=O,68,.,.,104,.
CC(C)c1ccc(S(=O)(=O)NCCCN2CCOCC2)cc1,.,.,.,.,.
C=CCNc1nc(Nc2ccc([N+](=O)[O-])cc2)nc(N2CCCC2)n1,.,.,.,56.0,.
O=C1C=CC(=O)N1c1ccc(O)cc1,.,.,.,109.8,.
CC[C@H](C)[C@@H](CN[C@H](CCCCNC)CNC)NCC1CCCC1,.,.,.,.,.
CC(NC(=O)CNC(=O)c1sc2ccccc2c1Cl)c1ccc(S(N)(=O)=O)cc1 (stereo not drawn),.,.,.,.,.
Cc1ccc(C(=O)N2CCNC(=O)C2CC(=O)Nc2ccc(F)cc2)cc1C (stereo not drawn),.,.,.,.,.
